The nature of assay [1]: ATG_CRE_CIS: Attagene CIS-FACTORIAL HepG2 Assay for human cAMP Responsive Element (CRE) binding protein 3 (AID 2282926). The note with it: HepG2 CRE cis-reporter, Attagene multiplexed mRNA; actives raise or lower the signal. The gist of the method: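 We dosed HepG2 cells bearing multiple cis-promoter reporter units for 24 h and measured reporter mRNA by RT-PCR with capillary electrophoresis detection. Bidirectional concentration-response fitting used DMSO as negative control.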

The target of assay [2] is CCAAT/enhancer-binding protein beta (Homo sapiens) (UniProt P17676). Briefly: ATG_C_EBP_CIS: Attagene CIS-FACTORIAL HepG2 Assay for human CCAAT/Enhancer Binding Protein (C/EBP) beta (AID 2282927). The note with it: HepG2 Attagene cis-factorial transcription factor reporter; actives raise or lower the signal. In outline: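 HepG2, transient MRTU transfection, 24 h treatment. RT-PCR plus CE fluorescence; DMSO negative control, bidirectional fit.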

Assay [3] in a line: ATG_CMV_CIS: Attagene CIS-FACTORIAL HepG2 Assay for human CMV (Internal Marker) (AID 2282928).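 Further: endpoint acts as a background internal control marker rather than a target.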 The note with it: HepG2 CMV promoter reporter, transcription factor profiling; actives raise or lower the signal. The gist of the method: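 After transient transfection of HepG2 with reporter transcription units driven by cis-regulatory promoters, cells receive test chemical for 24 h. Labeled reporter amplicons, digested with HpaI, are sized and quantified by capillary electrophoresis against DMSO.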

Calls of active or inactive are those of the source. How the source made its calls: active means hit-call score of the fitted dose curve at least 0.9, where 1 is the maximum; inactive means score below 0.9.

The source of these data is PubChem BioAssay (EPA / NIEHS).

Chain of CCAAT/enhancer-binding protein beta (Homo sapiens) (P17676 whole entry, looked up): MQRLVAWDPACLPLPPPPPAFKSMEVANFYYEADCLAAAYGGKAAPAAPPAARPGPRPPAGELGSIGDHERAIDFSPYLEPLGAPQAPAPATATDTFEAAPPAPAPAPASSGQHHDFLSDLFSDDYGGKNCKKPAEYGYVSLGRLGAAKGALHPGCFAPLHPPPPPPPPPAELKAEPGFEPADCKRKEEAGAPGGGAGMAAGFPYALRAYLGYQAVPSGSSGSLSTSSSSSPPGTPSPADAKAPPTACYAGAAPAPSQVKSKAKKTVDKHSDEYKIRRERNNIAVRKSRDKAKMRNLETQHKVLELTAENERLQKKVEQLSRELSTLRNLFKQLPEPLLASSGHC

In the case of `Clc1cc(C(Cl)(Cl)Cl)cnc1Cl`, the compound was called inactive in assay [1], in assay [2] and in assay [3].
`Nc1ccc(Br)cc1`: the call in assay [1], in assay [2] and in assay [3] was inactive.
In the case of `Cc1ccc(OP(=O)(Oc2ccc(C)cc2C)Oc2ccc(C)cc2C)c(C)c1`, the result in assay [1], in assay [2] and in assay [3] was inactive.
As usually defined, the AC50 is the concentration giving half of the maximal activity seen. Regarding `Cc1c([N+](=O)[O-])c(C)c([N+](=O)[O-])c(C(C)(C)C)c1[N+](=O)[O-]`, the compound was called inactive in assay [1] and in assay [2]. The AC50 in assay [3] was 100 µM (active).
On to `CC(C)CP(=S)(S)CC(C)C`, for which the outcome in assay [1], in assay [2] and in assay [3] was inactive.
Take `COP(=S)(OC)Oc1cc(Cl)c(I)cc1Cl`: the AC50 in assay [1] is 29.6 µM (active); in assay [2] it was 27.9 µM (active); in assay [3], 50.2 µM (active).
On to `CC(C)(c1ccccc1)c1cc(-n2nc3ccccc3n2)c(O)c(C(C)(C)c2ccccc2)c1`, for which the call in assay [1], in assay [2] and in assay [3] was inactive.
Turning to `C#C[C@]1(O)CC[C@H]2[C@@H]3CCC4=CC(=O)CC[C@]4(C)[C@H]3CC[C@@]21C`, the compound was classed as inactive in assay [1], in assay [2] and in assay [3].
As to `O=C(CCl)NCO`, the outcome in assay [1], in assay [2] and in assay [3] was inactive.
Take `CCC[CH2][Sn]([CH2]CCC)([CH2]CCC)[CH2]CCC`: the compound was called inactive in assay [1] and in assay [3]. Besides, the AC50 in assay [2] is 5.44 µM (active).
In the case of `CCOC(=O)CCN(SN(C)C(=O)Oc1cccc2c1OC(C)(C)C2)C(C)C`, the compound was classed as inactive in assay [1], in assay [2] and in assay [3].
Consider `CCCCCCCCCCCCBr`, for which the result in assay [1], in assay [2] and in assay [3] was inactive.
Turning to `CCCCCCCCCCCCCl`, the result in assay [1], in assay [2] and in assay [3] was inactive.
Consider `c1ccc(-c2cccc(-c3ccccc3)c2)cc1`, for which the compound was called inactive in assay [1], in assay [2] and in assay [3].
Regarding `ClCCN1CCOCC1`, the compound was classed as inactive in assay [1], in assay [2] and in assay [3].
`Nc1c(Oc2ccccc2)cc(O)c2c1C(=O)c1ccccc1C2=O`: the result in assay [1], in assay [2] and in assay [3] was inactive.
Turning to `Oc1cccc(-c2ccccc2)c1`, the result in assay [1] and in assay [2] was inactive. Further, the AC50 in assay [3] was 67.7 µM (active).
As to `OC(Cc1ccccc1Cl)(Cn1[nH]cnc1=S)C1(Cl)CC1` (stereo not drawn), the compound was called inactive in assay [1], in assay [2] and in assay [3].
Consider `C#CCO`, for which the compound was called inactive in assay [1], in assay [2] and in assay [3].
In the case of `Cc1cc(Cl)ccc1O`, the result in assay [1], in assay [2] and in assay [3] was inactive.
On to `CCOP(=S)(OCC)OP(=S)(OCC)OCC`, for which the compound was classed as inactive in assay [1], in assay [2] and in assay [3].
In the case of `Brc1ccc(Br)cc1`, the outcome in assay [1], in assay [2] and in assay [3] was inactive.
As to `CCCCC(CC)COC(=O)Cl` (stereo not drawn), the call in assay [1], in assay [2] and in assay [3] was inactive.
Take `C=CC(Cl)CCl` (stereo not drawn): the compound was classed as inactive in assay [1], in assay [2] and in assay [3].
In the case of `CC[N+](CC)(CC)CC`, the result in assay [1], in assay [2] and in assay [3] was inactive.
`CCOP(=S)(OCC)Oc1ccc(Cl)cc1Cl`: the compound was called inactive in assay [1] and in assay [2]. For the same compound, the AC50 in assay [3] was 63 µM (active).
On to `CNC(=O)N(C)c1nc2ccccc2s1`, for which the outcome in assay [1], in assay [2] and in assay [3] was inactive.
Regarding `CCCCOC(=O)COC(=O)c1ccccc1C(=O)OCCCC`, the call in assay [1], in assay [2] and in assay [3] was inactive.
For the compound `CC(C)=CC1C(C(=O)OCc2cccc(Oc3ccccc3)c2)C1(C)C` (stereo not drawn), the compound was called inactive in assay [1], in assay [2] and in assay [3].
`OC[C@@H](O)[C@H]1O[C@@H]2O[C@H](C(Cl)(Cl)Cl)O[C@@H]2[C@H]1O`: the result in assay [1], in assay [2] and in assay [3] was inactive.
For `O=S(=O)(C(Cl)(Cl)Cl)C(Cl)(Cl)Cl`, the AC50 in assay [1] is 15.2 µM (active). Further, the result in assay [2] and in assay [3] was inactive.
As to `CCCCCCCCCCCCCCC(Br)C(=O)O` (stereo not drawn), the outcome in assay [1] and in assay [3] was inactive. Besides, the AC50 in assay [2] is 179 µM (active).
As to `OC[P+](CO)(CO)CO`, the result in assay [1], in assay [2] and in assay [3] was inactive.
As for `Oc1ccc(Cc2ccc(O)cc2)cc1`, the compound was called inactive in assay [1] and in assay [2]. Also, in assay [3], the AC50 is 77.1 µM (active).
With `O=C(NC(=O)c1c(F)cccc1F)Nc1cc(Cl)c(OC(F)(F)C(F)C(F)(F)F)cc1Cl` (stereo not drawn), the result in assay [1], in assay [2] and in assay [3] was inactive.
Consider `O=C(CBr)c1ccc(O)cc1`, for which the outcome in assay [1], in assay [2] and in assay [3] was inactive.
Regarding `O=C(O)COc1ccc(Cl)cc1`, the call in assay [1] and in assay [3] was inactive.
As to `CC(c1ccc(O)cc1)c1ccc(O)cc1`, the outcome in assay [1] and in assay [3] was inactive.
On to `COCCl`, for which the call in assay [1] and in assay [3] was inactive.
Consider `Nc1ncn[nH]1`, for which the result in assay [1] and in assay [3] was inactive.
Regarding `O=C(Cc1ccccc1)OCCc1ccccc1`, the compound was classed as inactive in assay [1] and in assay [3].
In the case of `COC(=O)c1cc(Oc2ccc(Cl)cc2Cl)ccc1[N+](=O)[O-]`, the compound was classed as inactive in assay [1] and in assay [3].
As to `CCN(CCO)CCO`, the compound was classed as inactive in assay [1], in assay [2] and in assay [3].
As for `c1ccc2sc(SNC3CCCCC3)nc2c1`, the result in assay [1] and in assay [3] was inactive.
Consider `CN(C1CCCCC1)C1CCCCC1`, for which the call in assay [1] and in assay [3] was inactive.
Turning to `O=S1OC[C@@H]2[C@H](CO1)[C@]1(Cl)C(Cl)=C(Cl)[C@@]2(Cl)C1(Cl)Cl` (stereo partly drawn), the outcome in assay [1] was inactive. For the same compound, the AC50 in assay [3] is 100 µM (active).
Consider `Cc1cc(C(C)(C)c2ccc(O)c(C)c2)ccc1O`, for which the AC50 was 21.8 µM (active) in assay [1] and 89.3 µM (active) in assay [3].
In the case of `CC(C)(COCC1CO1)COCC1CO1` (stereo not drawn), the outcome in assay [1] and in assay [3] was inactive.
